High-throughput results as filed in PubChem.
Rows were chosen to be rich in hits. Some 5.6% of all compounds tested hit in one or more screens of this group.
PfG6PD inh = PfG6PD (Plasmodium falciparum) enzyme inhibition; PfGluPho enzyme, NADPH resazurin-diaphorase fluorescence; hit rate 0.78% among 350,000; inhibition, % at 20 µM;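 active = inhibition reaching at least a set limit at 20 µM in the primary screen, cut at about 59% in these data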;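 also: 0% = DMSO wells with substrate and 100% = DMSO wells lacking glucose-6-phosphate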
Cardio protect = myocardial damage modulation in H9c2 cells. H9c2 cardiomyocytes, H2O2 injury protection, ATPLite, 2 h. protection from H2O2 cell death, % at 20 µM. hit rate 0.63% among 360,000. AID 588492;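 active = compounds giving at least 50% protection of heart cells from peroxide-induced death in the single-dose screen, raw or plate-pattern-corrected value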;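 also: 0% = DMSO wells with peroxide and 100% = DMSO wells without peroxide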
PfM18AAP inh = blocks P. falciparum M18 aspartyl aminopeptidase; recombinant PfM18AAP, H-Glu-NHMec fluorogenic cleavage; inhibition, % at 7.35 µM; hit rate 1.2% among 290,000; AID 1822;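 active = inhibition above the campaign mean inhibition over all tested compounds plus 3 SD, cut at about 28% in these data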;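 also: 0% = plate median of test compound wells and 100% = 2 mM ZnCl2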
PHOSPHO1 inh = blocks human PHOSPHO1 phosphatase activity | recombinant PHOSPHO1, absorbance phosphatase assay | hit rate 1.1% among 290,000 | Q8TCT1 | inhibition, % at 13.3 µM; in the data active = inhibition above about 60%
Target sequence (Q8TCT1 whole entry, looked up): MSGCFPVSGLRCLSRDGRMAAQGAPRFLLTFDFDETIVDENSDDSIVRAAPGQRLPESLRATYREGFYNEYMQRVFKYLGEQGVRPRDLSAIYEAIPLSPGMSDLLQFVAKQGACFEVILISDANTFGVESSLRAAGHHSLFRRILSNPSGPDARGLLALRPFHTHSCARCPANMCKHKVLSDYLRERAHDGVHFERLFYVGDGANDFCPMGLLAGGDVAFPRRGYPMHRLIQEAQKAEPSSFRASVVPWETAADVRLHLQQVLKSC
ALR H2O2 inh = inhibitors of human sulfhydryl oxidase ALR; P55789; purified ALR, DTT oxidation, H2O2 HRP-luminol luminescence; inhibition, % (test concentration not listed); hit rate 3.8% among 290,000; AID 485317;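 active = mean replicate inhibition above about 79%, with every replicate also reaching it, limit read from the data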
Target sequence (P55789 whole entry, looked up): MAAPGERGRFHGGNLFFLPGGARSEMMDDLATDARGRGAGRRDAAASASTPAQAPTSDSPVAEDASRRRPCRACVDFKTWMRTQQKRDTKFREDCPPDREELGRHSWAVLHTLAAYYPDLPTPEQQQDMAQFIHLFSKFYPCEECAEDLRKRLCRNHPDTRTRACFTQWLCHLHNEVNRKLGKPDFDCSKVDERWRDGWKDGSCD
Starred values were filed as active, the others as inactive; . = no result given.

SMILES | PfG6PD inh | Cardio protect | PfM18AAP inh | PHOSPHO1 inh | ALR H2O2 inh
COc1ccc2c(c1O)C(=O)c1ccccc1C2=O | . | . | 0.1 | 23.7 | -20.2
CCc1nc2ccc(C(=O)NCCC(C)C)cn2c1N(C)Cc1ccc(OC)cc1 | . | 8.3 | . | . | .
CCCOc1ccc(N2C(=O)CC(NCC(=O)OCC)C2=O)cc1 (configuration not stated) | -0.3 | 1.3 | . | . | -5.0
COC1=CC(=O)c2nc(Cl)ccc2C1=O | . | -15.7 | . | . | .
CS(=O)(=O)N(CC(=O)NCc1ccccn1)Cc1ccc(Cl)cc1 | -1.4 | 2.9 | -4.2 | 1.1 | 98.8*
COc1ccc(OC)c(Nc2nc(-c3sc(C)nc3C)cs2)c1 | 31.3 | 7.2 | 9.2 | 25.2 | -2.9
CCOC(=O)N1CCN(S(=O)(=O)c2ccc(C(=O)NNc3nc4ccc(Cl)cc4s3)cc2)CC1 | -32.5 | 29.7 | 6.8 | -8.6 | 98.3*
O=C(NCC1CCCO1)c1cccc(S(=O)(=O)Nc2ccc(SC(F)F)cc2)c1 (configuration not stated) | 3.8 | -3.5 | . | . | 98.3*
CCCCCCCCNS(=O)(=O)CCNCc1ccccc1OC | 11.2 | -12.3 | . | . | .
O=C(c1ccc(Cl)cc1)N1CCN(c2cccc3[nH]ccc23)CC1 | 4.6 | 1.8 | 5.4 | -10.4 | 97.0*
CC(=O)Nc1ccc(NC(=O)c2ccccc2Br)cc1 | . | -2.9 | . | . | .
COc1ccc(-c2nc3ccccc3c(=O)n2-c2c(C)n(C)n(-c3ccccc3)c2=O)cc1 | -3.5 | 11.1 | -7.4 | 23.7 | -9.2
O=C(COc1ccc2c(c1)oc(=O)c1ccccc12)NCCCN1CCOCC1 | -2.1 | 8.8 | -4.7 | 27.3 | 14.7
CC(NC(=O)CCCCCNC(=O)N1CCn2c1nc1ccccc12)c1ccccc1 (configuration not stated) | -10.0 | -0.8 | 12.6 | 10.3 | 91.6*
COc1ccc(CNC(=O)[C@H](C)NC(=O)N2CCn3c2nc2ccccc23)cc1 | 1.8 | 5.1 | 5.8 | 69.7* | -1.5
O=C1C2C3C=CC(C3)C2C(=O)N1CNc1ccc(O)cc1 (configuration not stated) | . | . | . | 17.2 | 99.1*
CC(C)(C)c1ccc(NC(=S)NCCc2ccccn2)cc1 | -10.9 | -4.1 | 3.5 | 34.2 | 97.9*
Cc1cccc(N2CCN(C(=O)c3cn4ccccc4n3)CC2C)c1 (configuration not stated) | 4.1 | -0.5 | 0.6 | 28.3 | 83.0*
Cc1ccc(NC(=O)CSC2=NN3CCCC(=O)N=C3S2)cc1Cl | -3.0 | -18.0 | 2.5 | 23.2 | .
NC(=O)NNC(=S)Nc1cccc2ccccc12 | 18.9 | -0.5 | 49.5* | -23.7 | 12.7
COC1C=CC=C(C)C(=O)NC2=CC(=O)C(N)=C(CC(C)CC(OC)C(O)C(C)C=C(C)C1OC(N)=O)C2=O (configuration not stated) | -40.4 | 5.4 | . | . | .
Cc1cccc(C(=O)Nc2nnc(S(=O)(=O)N(C)Cc3ccco3)s2)c1 | 95.4* | -4.1 | -5.8 | 18.3 | 94.2*
O=C1/C(=C\c2ccco2)SC(=S)N1C1CCS(=O)(=O)C1 (configuration not stated) | 34.4 | -2.1 | 29.3* | -111.4 | -15.0
COC(=O)c1c(NC(=O)CN2CCC3(O)CCCCC3C2c2ccccc2OC)sc(C)c1C (configuration not stated) | 4.4 | -2.9 | 10.2 | -16.4 | -18.5
COc1cc(C)ccc1S(=O)(=O)NC(=O)C1(C)CCN1C(=O)c1ccc(C2CCCCC2)cc1 (configuration not stated) | . | -1.7 | . | . | .
SMILES | PfG6PD inh | Cardio protect | PfM18AAP inh | PHOSPHO1 inh | ALR H2O2 inh
CCOCCc1c(O)nc(SCC(=O)N2CCOCC2)[nH]c1=O | 0.3 | 2.2 | -13.6 | 27.9 | 85.3*
CC(=O)Nc1ccc(NC(=S)NC(=O)c2ccc([N+](=O)[O-])cc2)cc1 | 1.5 | -0.2 | -11.7 | 1.9 | -10.3
CCOC(=O)N1CCN(C(=O)CSc2ccc(-c3ccc(OC)c(OC)c3)nn2)CC1 | 14.2 | -3.9 | 0.7 | 53.2 | .
CCOC(=O)c1c(S(=O)(=O)N2CCCC(C(=O)Nc3ccc(C)cn3)C2)c(C)n(C)c1C (configuration not stated) | -11.9 | 0.0 | 4.4 | 64.0* | -2.8
CC(=O)Nc1ccc(S(=O)(=O)Nc2ccc(Nc3ccccc3)cc2)cc1 | -1.2 | -0.3 | -72.7 | . | 98.8*
CCN(CC)c1ccc(/C=N/N=C(N)N)c(O)c1 | 5.7 | -1.3 | 29.5* | 55.7 | 76.4*
COc1ccccc1N1C(=O)CC(Sc2nccc(C)n2)C1=O (configuration not stated) | -12.2 | 5.7 | -2.9 | -48.4 | -15.6
Nc1ccc2c(c1)Oc1ccccc1C=C2 | 1.6 | 0.8 | -10.9 | 44.5 | .
CN1Cc2c(N3CCOCC3)nc3sc(C(=O)c4ccccc4)c(N)c3c2CC1(C)C | 21.5 | 3.8 | -1.7 | 27.7 | -17.0
Cc1ccc(OCc2cc(C(=O)N3CCCC(O)C3)no2)cn1 (configuration not stated) | 3.7 | 5.3 | -7.7 | 1.0 | 0.6
Cc1cnc(NC(=O)CSc2ccccc2)s1 | 5.3 | -3.0 | 3.5 | 16.8 | -3.6
CC1=CC(=NOS(=O)(=O)c2ccc(C)cc2)CC(C)(C)C1 | . | -15.6 | . | . | .
COc1ccc(SCCc2ccncc2)cc1 | -13.3 | 8.5 | -7.3 | -13.2 | 92.7*
COc1cc(-c2nnc(COC(=O)CSc3cc(C)c4ccccc4n3)o2)cc(OC)c1OC | 7.4 | 23.3 | -4.2 | -8.4 | -9.6
COc1ccc(N2CCN(C(=O)CCC(=O)N3CCOc4ccc(Cl)cc43)CC2)cc1 | -3.0 | -1.8 | 9.1 | 12.3 | 69.4
Nc1cc2c([N+](=O)[O-])cccc2o1 | 16.2 | 2.4 | 9.0 | 11.4 | 85.1*
COC(OC)c1ccc(C#N)c(=O)[nH]1 | 10.4 | -5.4 | -6.1 | 15.5 | -13.3
CCCC(=O)NC(=S)Nc1ccccc1C(=O)OC | 23.8 | 10.9 | 7.8 | 3.9 | 60.7
Cc1ccc(CNC(=O)C2CCCN(S(=O)(=O)c3ccc(F)cc3)C2)cc1 (configuration not stated) | -4.1 | -3.5 | 1.9 | 56.2 | -6.6
CSc1nc(C(=O)N2CCCC(Nc3ccc(C)c(C)c3)C2)cs1 (configuration not stated) | 4.5 | -5.0 | 1.0 | -5.1 | 98.4*
Cc1ccc2c(c1)N(CCCC(=O)NCc1ccc3c(c1)OCO3)C(=O)CO2 | 10.8 | 5.0 | 8.0 | -13.5 | 0.3
COc1cc(C(=O)N/N=C/c2coc3ccccc3c2=O)cc(OC)c1OC | -9.2 | 4.2 | 29.7* | 15.9 | 52.5
CCOC(=O)Oc1ccc2c(=O)c(Oc3cccc(C)c3)coc2c1 | -2.3 | -1.0 | -1.4 | -12.4 | 95.9*
CC(=O)Nc1ccc(NCc2ccc(C)s2)cc1 | -3.0 | 7.8 | 0.4 | 23.9 | 96.4*
Cc1ccccc1CSCC(=O)NC1CCCC1 | -5.1 | 0.7 | 1.9 | 5.5 | .
Cn1nc([N+](=O)[O-])c(C(C#N)c2nc3ccccc3n2C)c(Cl)c1=O (configuration not stated) | -17.5 | 23.3 | 0.9 | 12.3 | 99.6*
O/N=C(/c1ccc(F)cc1)C1CC1c1c(F)cccc1Cl (configuration not stated) | -7.9 | -2.5 | 2.0 | . | -7.6
COc1ccccc1N1CCN(Cc2cnc3ccc(Cl)cn23)CC1 | -3.0 | -7.5 | 3.3 | 36.0 | .
CCOC(=O)Nc1cc(OC)cc2ccc(C)nc12 | 21.3 | 10.9 | . | . | .
